This is a sample that favours compounds with a hit; in the whole collection about 3.5% have one here.
Pf apPOL inh: Pf-apPOL DNA polymerase inhibition | 0.25% of 210,000 active | Recombinant Pf-apPOL, molecular beacon fluorescence, 1.5 h | inhibition, % at 10 µM | AID 1794808
mHTT-CaM PPI inh: inhibitors of human mutant huntingtin-calmodulin interaction; P42858; AlphaScreen His-mHTT/GST-CaM binding, luminescence; inhibition, % at 15 µM; 3.6% of 190,000 active; AID 1671202
Of the large screens only hits and unclear results are named; the others gave an inactive call; ! = not confirmed by another sample. Cut-off read from the data, not from the text of the source: active = inhibition above about 50%; inactive = the rest.

COC(=O)c1ccc(C=C2Oc3c(ccc(O)c3CN3CCCCC3C)C2=O)cc1 (stereo unspecified)	mHTT-CaM PPI inh 51.5
CCC(Sc1nc2n[nH]c(C)c2c(=N)n1-c1ccc(C)cc1)C(=O)N1CCCC1 (stereo unspecified)	mHTT-CaM PPI inh 54.0
Cc1cc(C)cc(NC(=O)c2cc(S(=O)(=O)N3CCc4ccccc4C3)ccc2F)c1	none
COc1cccc(NC2=C(NCCO)C(=O)c3ccccc3C2=O)c1	none
COc1ccccc1C(=O)Nc1ccccn1	none
O=C(Cn1nc2c(c1NC(=O)c1cnccn1)CSC2)NCc1ccco1	mHTT-CaM PPI inh 84.8
CC1=NN(c2ccccc2)C(=O)/C1=C/c1ccc(-c2cccc(C(=O)O)c2)o1	mHTT-CaM PPI inh 76
O=C(c1cccc(OCC2CCCN(C(=O)c3ccc(Cl)cc3)C2)c1)N1CCCCC1 (stereo unspecified)	none
Cc1c(C(=O)NCCSC2CCCCC2)cccc1[N+](=O)[O-]	none
O=[N+]([O-])c1ccc(S(=O)(=O)N2CCN(Cc3cccc(F)c3)CC2)cc1	none
CC1=NN(C(=O)c2ccccc2Br)C(O)(c2ccccc2)C1 (stereo unspecified)	none
CCC(C(=O)O)N1C(=O)C(=Cc2ccc(O)c(OC)c2)SC1=S (stereo unspecified)	none
O=C(Nc1cccc(F)c1)C1CC(=O)N(CCc2c[nH]c3ccc(Cl)cc23)C1 (stereo unspecified)	mHTT-CaM PPI inh 66
O=C(C(Cl)Cl)N1CCN(C(c2ccccc2)c2ccccc2)CC1	none
N#C/C(C(N)=O)=C1\Oc2c(cc(O)cc2-c2ccc(Br)cc2)S1	none
Cc1ccc(S(=O)(=O)c2nc(C(C)(C)C)oc2NCc2ccccc2)cc1	none
CCc1cccc(C)c1NC(=O)C(C)(C)Oc1ccc(Cl)cc1	none
CC1(C(=O)O)CCC(C(=O)Nc2cccc(/C=C/C(=O)O)c2)C1(C)C (stereo unspecified)	none
O=C(Nc1ccc2c(c1)OCCO2)c1ccc(Br)cc1	mHTT-CaM PPI inh 95.5
Cc1ccc(CCNC(=O)c2ccc3c(c2)N(C)C(=O)C2CCCCN32)cc1 (stereo unspecified)	none
O=C1CCC(OCc2ccccc2)CCN1CC[C@@H](Sc1ccccc1)c1ccccc1 (stereo partly specified)	mHTT-CaM PPI inh 80
COc1ccccc1-n1cnc2cc(NCc3ccc(Cl)cc3)ccc21	mHTT-CaM PPI inh 80
COc1ccc(/C=C2\SC(=O)N(CNc3ccccc3OC)C2=O)cc1	none
Cc1cc(Cl)ccc1OCC(O)CN1CCN(C)CC1 (stereo unspecified)	none
COc1cc2c(cc1OC)CN(Cc1ccc(Cl)c(Cl)c1)CC2	mHTT-CaM PPI inh 55.1
O=S1(=O)N=C(Cc2ccc(Cl)c(Cl)c2)Nc2ccccc21	none
CCC1=NN(C(=O)c2cccc(C)c2O)C(O)(c2ccc(Br)cc2)C1 (stereo unspecified)	mHTT-CaM PPI inh 87
CCNC(=O)c1sc(-c2ccccc2C)nc1C	none
O=C(Nc1ccccc1F)c1cn(-c2ccc(F)cc2F)c(=O)c2ccccc12	none
Cc1nc2c(C(=O)NC3CCCCC3)cnn2c(C)c1Cc1cccc(Cl)c1	mHTT-CaM PPI inh 61.0
O=C(C1=CN(c2ccc3c(c2)OCO3)c2ccccc2S1(=O)=O)N1CCCCC1	none
COc1cc(Cl)c(C)cc1NC(=O)C1c2ccccc2C(=O)N2CCc3ccccc3C12 (stereo unspecified)	mHTT-CaM PPI inh 54
O=C(CSc1cccc2cccnc12)Nc1nc2ccccc2s1	none
Fc1ccc(NCc2ccc3c(c2)OCCO3)cc1F	none
Cc1ccc(Sc2c(C)nn(S(=O)(=O)c3ccccc3[N+](=O)[O-])c2C)cc1	mHTT-CaM PPI inh 50
CC1(C)CC(=O)C2=C(C1)N(c1cccc(Cl)c1)C(N)=C(C#N)C2c1ccc2c(c1)OCO2 (stereo unspecified)	none
CC(=O)OCC1OC(c2nn[nH]n2)C(OC(C)=O)C(OC(C)=O)C1OC(C)=O (stereo unspecified)	none (no result: mHTT-CaM PPI inh)
Cc1ccsc1C(=O)N1CCC2(CC1)Nc1cccnc1NC2=NC1CCCC1	none
O=C(Cc1cccs1)N1CCCC(c2ccnc(-c3ccccc3)n2)C1 (stereo unspecified)	none
Cc1ccc(-c2noc(CCn3nc(-c4ccccc4)ccc3=O)n2)cc1	none
CSc1ccc(S(=O)(=O)N(CC(=O)O)c2ccc(C)cc2)cc1	none
Cc1ccc(C(=O)Nc2nc(-c3ccc(F)cc3F)cs2)o1	none
O=C(Nc1nnc2ccccn12)c1ccc(Cl)cc1	mHTT-CaM PPI inh 52
COc1cccc(CN2CCc3c(cc(C(=O)Nc4ccccc4OC)n3C)C2)c1	mHTT-CaM PPI inh 88
O=C1COc2ccccc2N1Cc1nc(-c2ccccc2Cl)no1	none
COc1ccc2c(=O)c(-c3ccccc3)c(C)oc2c1OC	none
CC(=O)Nc1ccc(OCc2cn(CC(=O)c3ccc(O)cc3)nn2)cc1	mHTT-CaM PPI inh 52
c1cc(CN2CCC(c3nc(C4CC4)n[nH]3)CC2)co1	none
CCn1cc(-c2nc(C)c(C(=O)Nc3ccc(C)cc3)s2)c2cccnc21	none
COc1ccccc1N=Cc1[nH]c2ccc(Br)c(Cl)c2c1O	none

Screens deposited in PubChem BioAssay by University of Kansas High Throughput Screening Laboratory.
